Hits are enriched below; roughly 10% of the tested compounds scored in any of these assays.
G9a block: qHTS Assay for Inhibitors of Histone Lysine Methyltransferase G9a. G9a H3K9 monomethylation, AlphaScreen, 2 h. Potency, µM (highest dose often 102 µM), most hits filed as inhibitors. actives 8.8% (n = 350,000); note: nearly all actives have a fitted effect of over 75% in size
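Methyltransferase reactions run at room temperature for 2 h (20 nM enzyme, 500 nM biotin-H3K9 peptide, 20 uM SAM) after a 15 min compound preincubation; product detected by AlphaScreen beads and anti-H3K9me1 antibody.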
BAZ2B inh: qHTS Assay for Inhibitors of BAZ2B; Bromodomain adjacent to zinc finger domain protein 2B (Homo sapiens), Q9UIF8; AlphaScreen BAZ2B-H3K14Ac peptide displacement; Potency, µM (titrated, usually from 114 µM), usual class: inhibitors; AID 504333, 2011; actives 4.4% (n = 360,000); note: nearly all actives have a fitted effect of over 60% in size
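AlphaScreen displacement: compounds (up to 110uM) incubated 30 min at room temperature with a preformed 50 nM BAZ2B/50 nM biotinylated H3K14Ac peptide complex in PBS pH 7.4 with Tween-20. Donor and acceptor beads at 10 ug/mL final added, 20 min light-protected before reading.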
HP1b binding inh: HTS for Inhibitors of HP1-beta Chromodomain Interactions with Methylated Histone Tails; Potency, µM (top dose mostly 114 µM), most hits filed as inhibitors; AlphaScreen HP1-beta / biotin-H3K9me3 peptide binding; actives 0.56% (n = 390,000); note: nearly all actives have a fitted effect of over 70% in size
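Compound inhibition of the preformed complex between 50 nM HP1-beta and 50 nM biotinylated H3K9me3 peptide was read by AlphaScreen. Buffer was PBS pH 7.4 with 0.01% Tween-20. Incubations ran 30 min at room temperature, with 10 ug/mL donor/acceptor beads.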
Six1-Eya2 inh: qHTS Assay for Inhibitors of the Six1/Eya2 Interaction | Homeobox protein SIX1 (Homo sapiens) + Protein phosphatase EYA2 (Homo sapiens), … | AID 651725, 2012 | actives 0.56% (n = 360,000) | AlphaScreen GST-Six1/His-Eya2 binding, biochemical; stronger effect = lower value | activity change, % (test concentration not listed); in the data active = activity change below about -65%; inconclusive = mostly about -30% to -63%
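AlphaScreen with GST-Six1 and His-Eya2 (5X mix: 250 nM and 500 nM), glutathione donor and nickel acceptor beads; buffer 50 mM Tris pH 8.0, 300 mM NaCl, 1 mM TCEP; 1 h at 37 C in the dark.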
CtBP-E1A inh: qHTS Assay for Inhibitors of the CtBP/E1A Interaction; AlphaScreen GST-E1A/His-CtBP binding, 1536-well; stronger effect = lower value; activity change, % (concentration not given with the values); CtBP / adenovirus E1A interaction (AlphaScreen); actives 0.49% (n = 340,000); in the data active = activity change below about -65%; inconclusive = mostly about -30% to -63%
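Homogeneous bead-based format: GST-tagged E1A captured on glutathione donor beads, His-tagged CtBP on nickel acceptor beads; compounds precede bead addition by 2 h at 37 °C.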
JMJD2A Tudor: qHTS Assay for Inhibitors of JMJD2A-Tudor Domain; Potency, µM (titrated, usually from 114 µM), usual class: inhibitors; AlphaScreen JMJD2A-Tudor / H3K4me3 peptide binding; actives 4.4% (n = 390,000); note: nearly all actives have a fitted effect of over 50% in size
Target sequence (O75164 whole entry, looked up, the tested form may be a part): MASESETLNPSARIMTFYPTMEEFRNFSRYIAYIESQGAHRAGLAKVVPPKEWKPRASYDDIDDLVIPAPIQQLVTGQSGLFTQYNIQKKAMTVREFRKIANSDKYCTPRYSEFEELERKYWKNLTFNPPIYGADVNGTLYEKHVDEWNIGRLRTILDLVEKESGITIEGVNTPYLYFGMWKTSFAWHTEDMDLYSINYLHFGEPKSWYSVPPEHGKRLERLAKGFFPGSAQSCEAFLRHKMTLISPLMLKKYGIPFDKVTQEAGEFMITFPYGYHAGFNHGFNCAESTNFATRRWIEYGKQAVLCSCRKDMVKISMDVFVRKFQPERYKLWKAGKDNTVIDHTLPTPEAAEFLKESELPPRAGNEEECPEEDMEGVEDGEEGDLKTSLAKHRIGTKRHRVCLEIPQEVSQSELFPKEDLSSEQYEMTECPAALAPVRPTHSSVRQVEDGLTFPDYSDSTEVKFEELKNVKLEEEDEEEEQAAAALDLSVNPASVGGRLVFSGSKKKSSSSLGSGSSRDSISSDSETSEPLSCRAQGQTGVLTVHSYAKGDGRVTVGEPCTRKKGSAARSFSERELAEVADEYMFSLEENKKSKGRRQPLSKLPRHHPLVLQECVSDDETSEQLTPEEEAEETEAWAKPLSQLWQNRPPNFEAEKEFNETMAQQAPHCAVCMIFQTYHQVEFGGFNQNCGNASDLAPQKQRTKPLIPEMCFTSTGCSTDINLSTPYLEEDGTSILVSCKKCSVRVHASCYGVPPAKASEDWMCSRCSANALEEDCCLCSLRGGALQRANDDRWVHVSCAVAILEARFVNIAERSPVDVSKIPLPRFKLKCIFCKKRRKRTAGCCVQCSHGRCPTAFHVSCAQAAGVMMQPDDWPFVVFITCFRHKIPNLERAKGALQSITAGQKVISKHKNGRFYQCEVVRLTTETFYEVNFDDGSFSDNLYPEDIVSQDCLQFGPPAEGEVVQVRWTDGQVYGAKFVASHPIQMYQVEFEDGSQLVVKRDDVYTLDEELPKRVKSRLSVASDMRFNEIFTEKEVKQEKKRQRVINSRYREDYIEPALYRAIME
Each line names hits and unclear results; the compound was inactive in the other large screens; ! = not confirmed by another sample. Unless noted, calls come from the whole dose curve; as a rule, active = well fitted inhibition curve with a large enough effect; inconclusive = small, poorly fitted or top-dose-only effect; inactive = no such curve, though single readings can be large or run the other way.

CCN1CCN(c2ccc(S(=O)(=O)N3CCCCC3)cc2NC(=O)/C=C/c2cc(OC)ccc2OC)CC1	G9a block inconclusive, BAZ2B inh inconclusive
O=[N+]([O-])c1ccccc1/C=N\N1CCN(c2ccccc2)CC1	G9a block 10µM, BAZ2B inh 17.8µM, HP1b binding inh inconclusive, Six1-Eya2 inh inconclusive, JMJD2A Tudor 39.8µM (no result: CtBP-E1A inh)
COc1ccccc1N1CCN(/N=C/C=C/c2ccccc2[N+](=O)[O-])CC1	G9a block 11.2µM, BAZ2B inh 11.2µM, HP1b binding inh inconclusive, Six1-Eya2 inh inconclusive, CtBP-E1A inh -65.3, JMJD2A Tudor 20µM
O=C(c1ccc(-c2ccc([N+](=O)[O-])cc2)o1)N1CCCCCCC1	BAZ2B inh 40µM, HP1b binding inh inconclusive, JMJD2A Tudor 56µM (no result: CtBP-E1A inh)
O=C(CN1CCC(Cc2ccccc2)CC1)N1CCc2ccccc2C1	G9a block 22.4µM, BAZ2B inh 50.1µM, HP1b binding inh inconclusive, JMJD2A Tudor inconclusive (no result: CtBP-E1A inh)
CC(C)OCCCNc1ncc2c(n1)CC(c1cccs1)CC2=O (stereo unspecified)	G9a block inconclusive
COCC(C)N=C1NN=C(c2cccs2)C(CC(=O)O)S1 (stereo unspecified)	G9a block 50.1µM (no result: CtBP-E1A inh)
Cc1cc(C)c2ccc(C)[n+]([O-])c2c1O	G9a block 12.6µM, BAZ2B inh inconclusive
Cc1ccn2c(-c3csc(NCc4ccccc4)n3)c(C)nc2c1	G9a block 5.01µM, BAZ2B inh 31.6µM, HP1b binding inh inconclusive, JMJD2A Tudor 56.2µM
C[C@H](CO)N1C[C@H](C)[C@@H](CN(C)CC2CCCCC2)Oc2c(NC(=O)Cc3ccccc3)cccc2C1=O	JMJD2A Tudor 56.2µM (no result: G9a block, BAZ2B inh)
O=C(N/N=C/c1sc2ccccc2c1O)c1cccc2ccccc12	BAZ2B inh 45µM, Six1-Eya2 inh inconclusive, CtBP-E1A inh inconclusive, JMJD2A Tudor 79µM
N#CC(Sc1ccccn1)c1ccc(Cl)cc1 (stereo unspecified)	G9a block 7.9µM (no result: CtBP-E1A inh)
CCC(=O)N(CCc1ccc(S(N)(=O)=O)cc1)C1CC(=O)N(c2ccc(OC)cc2)C1=O (stereo unspecified)	G9a block 56µM
O=C(O)c1ccn(Cn2cnc3ccccc32)n1	G9a block inconclusive, BAZ2B inh inconclusive, JMJD2A Tudor 22.4µM
Cc1cc(-c2ccc(C)c(S(=O)(=O)NCCCN3CCN(c4ccccc4)CC3)c2)on1	G9a block 71µM, BAZ2B inh inconclusive, JMJD2A Tudor inconclusive (no result: CtBP-E1A inh)
O=C1c2ccccc2C(=O)N1c1ccc2ccccc2n1	none (no result: G9a block, BAZ2B inh, HP1b binding inh, Six1-Eya2 inh, CtBP-E1A inh)
O=C(CSc1cccc2cccnc12)N/N=C/c1ccncc1	none (no result: CtBP-E1A inh)
O=S(=O)(c1ccc(F)cc1)N1CCN(Cc2cc3c(cc2Br)OCCO3)CC1	none
N#Cc1c(Cl)nc(-c2ccncc2)nc1-c1ccccc1	G9a block 28µM, BAZ2B inh 79µM, JMJD2A Tudor inconclusive (no result: CtBP-E1A inh)
CCc1ccccc1S(=O)(=O)Cc1ccc(C(=O)NC(C)C)o1	none (no result: G9a block, BAZ2B inh)
Cn1c(=O)c2c(ncn2CC(=O)N/N=C/C=C\c2ccccc2[N+](=O)[O-])n(C)c1=O	none
COc1cc(C=C2C(=O)c3ccccc3C2=O)ccc1O	BAZ2B inh inconclusive, JMJD2A Tudor inconclusive (no result: CtBP-E1A inh)
Nc1cc(S(=O)(=O)N2CCOCC2)ccc1N1CCCCC1	HP1b binding inh inconclusive, JMJD2A Tudor inconclusive (no result: G9a block, BAZ2B inh)
Cc1ccc(N(CCC#N)C(=O)COC(=O)C2=COCCO2)cc1	G9a block 40µM
C#CCOCCOCCOCCNc1nc(N2CCN(C(=O)Cn3cc(CC(C)O)nn3)CC2)nc(N2CCN(C(=O)[C@H]([C@@H](C)O)n3cc(CCCCN)nn3)CC2)n1 (stereo partly specified)	none (no result: G9a block, BAZ2B inh)
c1ccc(CN2CCN(CCOCCOc3cccc4ccccc34)CC2)cc1	BAZ2B inh 22µM, HP1b binding inh 20µM, JMJD2A Tudor 1.8µM (no result: G9a block)
Cc1cccnc1N(C(=O)Nc1ccccc1)C1=NCC(C)(C)S1	G9a block 56.2µM
CC1(C)Cc2c(sc3ncnc(NN)c23)CO1	BAZ2B inh 79.4µM, JMJD2A Tudor 50.1µM
